Bioassay records deposited in PubChem BioAssay by several laboratories.
ALR inh – inhibitors of human ALR sulfhydryl oxidase, primary screen, biochemical, H2O2 detection, HRP-luminol luminescence, single point; purified ALR, DTT oxidation; FAD-linked sulfhydryl oxidase ALR (Homo sapiens), P55789; 290,000 tested, 3.8% active; inhibition, % (test concentration not listed);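 active means mean replicate inhibition above about 79%, with every replicate also reaching it, limit read from the data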
Target sequence (P55789 whole entry, looked up): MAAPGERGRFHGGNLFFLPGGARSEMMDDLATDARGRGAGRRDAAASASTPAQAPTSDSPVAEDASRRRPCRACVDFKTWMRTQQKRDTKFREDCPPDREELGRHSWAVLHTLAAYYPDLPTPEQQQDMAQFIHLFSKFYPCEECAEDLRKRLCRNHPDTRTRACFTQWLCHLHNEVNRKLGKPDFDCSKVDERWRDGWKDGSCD
PDI inh – inhibitors of human PDI, primary screen, biochemical, turbidity, single point, plate reader. Protein disulfide-isomerase (Homo sapiens), P07237. PDI insulin aggregation turbidity, A650, 90 min. inhibition, % at 10 µM. 350,000 tested, 0.052% active. AID 588391, 2011;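 active means mean inhibition across replicates of 30% or more, whatever share of single replicates reach that level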
CendR NRP1 mod – modulators of CendR peptide binding to NRP-1, primary screen, biochemical, fluorescence polarization, uHTS. FAM-RPARPAR peptide binding to NRP-1. AID 602438, 2012. inhibition, % at 25 µM. Neuropilin-1 (Homo sapiens), O14786. 360,000 tested, 0.85% active;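 active means inhibition or corrected inhibition above about 18%, plus a signal ratio from 0.5 to 1.5, limit read from the data, passing the limit was not always enough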
ARNT TACC3 PPI – disruptors of ARNT/TACC3 protein interaction, primary screen, biochemical, AlphaScreen, single concentration. Transforming acidic coiled-coil-containing protein 3 (Homo sapiens), Q9Y6A5. AlphaScreen His-ARNT PAS-B/GST-TACC3 binding, luminescence; TACC3 fragment carries E629A point mutation. inhibition, % at 9.99 µM. 390,000 tested, 0.66% active. AID 623870, 2012;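 active means mean inhibition of replicates at least 50% and at least half of replicates each reaching 50%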;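 further: 0% = complete ARNT plus TACC3 wells and 100% = ARNT alone without TACC3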
PglD inh – C. jejuni PglD acetyltransferase inhibitors, primary screen, biochemical, DTNB colorimetric, single point; purified PglD enzyme, DTNB colorimetric CoA detection; inhibition, % at 12.5 µM; UDP-N-acetylbacillosamine N-acetyltransferase PglD (Campylobacter jejuni); 360,000 tested, 0.098% active; AID 602405, 2012; in the data active means inhibition above about 16%, passing the limit was not always enough
ERp5 block – inhibitors of ERp5-driven insulin aggregation, primary screen, biochemical, turbidity, absorbance 650 nm, single point; 350,000 tested, 0.05% active; inhibition, % at 9.99 µM; AID 651711, 2012; Protein disulfide-isomerase A6 (Homo sapiens), Q15084; 90 min;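 active means mean replicate inhibition above about 25%, with every replicate also reaching it, limit read from the data, passing the limit was not always enough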
Target sequence (Q15084 whole entry, looked up): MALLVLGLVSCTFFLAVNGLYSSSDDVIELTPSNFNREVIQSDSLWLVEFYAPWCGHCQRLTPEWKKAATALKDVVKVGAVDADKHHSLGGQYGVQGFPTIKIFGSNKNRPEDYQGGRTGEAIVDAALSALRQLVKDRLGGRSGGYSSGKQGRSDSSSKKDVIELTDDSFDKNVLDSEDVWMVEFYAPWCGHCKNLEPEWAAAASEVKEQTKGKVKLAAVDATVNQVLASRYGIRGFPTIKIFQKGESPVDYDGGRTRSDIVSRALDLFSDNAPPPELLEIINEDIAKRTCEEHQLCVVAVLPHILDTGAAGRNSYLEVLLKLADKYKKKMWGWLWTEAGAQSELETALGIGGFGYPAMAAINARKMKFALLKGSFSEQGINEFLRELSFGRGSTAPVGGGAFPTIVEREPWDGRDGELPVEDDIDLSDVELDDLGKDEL
Numbers without * were called inactive. Only a selection was taken, and hits are over-represented in it overall.

What do the screens show for `CCOC(=O)Cn1c(=O)oc2cc(S(=O)(=O)Nc3ccc(N(CC)CC)cc3C)ccc21`?
ALR inh: 98.8*; CendR NRP1 mod: -10.4; ARNT TACC3 PPI: 8.3; PglD inh: 3.6; ERp5 block: -0.5

Results for COC(=O)N[C@@H]1C[C@H]2[C@@H]3CC[C@H]4C[C@@H](OC)CC[C@]4(C)[C@H]3CC[C@@]12C ?
ALR inh: -3.9; PDI inh: -1.9; CendR NRP1 mod: 20.1; ARNT TACC3 PPI: 0.0; PglD inh: -0.8; ERp5 block: -1.1

What do the screens show for `CN(C)c1ccc(N=Cc2ccco2)cc1`?
ALR inh: 94.0*; PDI inh: -5.6; CendR NRP1 mod: 6.0; ARNT TACC3 PPI: 12.8; PglD inh: -1.5

Results for CC(C)c1ccc(NC2CCCN(C(=O)c3ccoc3)C2)cc1 (stereo unspecified) ?
ALR inh: 98.7*; PDI inh: 3.7; CendR NRP1 mod: 0.0; ARNT TACC3 PPI: 1.2; PglD inh: 0.2; ERp5 block: -3.9

What do the screens show for `CC(C)C(=O)NNc1ccccc1`?
ALR inh: 42.3; PDI inh: 2.8; CendR NRP1 mod: -8.0; ARNT TACC3 PPI: -7.3

What do the screens show for `COc1ccc(NC2CCCN(C(=O)c3ccc(C(C)=O)s3)C2)cc1` (stereo unspecified)?
ALR inh: 92.3*; PDI inh: -8.2; CendR NRP1 mod: 2.5; PglD inh: -0.8; ERp5 block: 5.5

What do the screens show for `COc1ccc(C(CCN(Cc2ccc(OC)c(OC)c2)C(C)=O)c2ccccc2)cc1` (stereo unspecified)?
ALR inh: -6.7; PDI inh: 13.5; CendR NRP1 mod: -1.4; ARNT TACC3 PPI: -3.3; ERp5 block: -6.4

Results for O/N=C\c1ccc(-c2ccccc2)o1 ?
ALR inh: 78.4*; PDI inh: -8.9; CendR NRP1 mod: 2.7; ARNT TACC3 PPI: -9.4; ERp5 block: -2.3

How did CO[C@H]1CN(C)C(=O)c2cc(NC(=O)Nc3c(C)noc3C)ccc2OC[C@H](C)N(CC2CC2)C[C@@H]1C do in these assays?
ARNT TACC3 PPI: -6.5; PglD inh: -3.9; ERp5 block: -4.7

What do the screens show for `COc1ccccc1CNC(=O)C[C@H]1CC[C@H]2[C@@H](COC[C@@H](O)CN2C(=O)Nc2ccc(Cl)cc2)O1`?
ARNT TACC3 PPI: 1.7; PglD inh: 3.1; ERp5 block: 2.0

How did Cc1cc(NC(=O)Nc2cc(Cl)ccc2C)no1 do in these assays?
ALR inh: 24.5; PDI inh: 0.4; CendR NRP1 mod: 19.5*; ARNT TACC3 PPI: -10.5; PglD inh: 0.0; ERp5 block: 2.7

What do the screens show for `CSc1cccc(CN2CCN(Cc3ccccc3)C(CCO)C2)c1` (stereo unspecified)?
ALR inh: -0.2; PDI inh: 10.3; CendR NRP1 mod: 24.3*; ARNT TACC3 PPI: -0.6; ERp5 block: 3.5

What do the screens show for `C[C@@H]1CN([C@@H](C)CO)C(=O)c2cc(C3=CCCC3)cnc2O[C@H]1CN(C)C(=O)CN(C)C`?
ARNT TACC3 PPI: 0.5; PglD inh: 5.0; ERp5 block: 4.6

Results for COCCn1c(-c2ccco2)nc2nc3ccccc3nc21 ?
PDI inh: -4.4; CendR NRP1 mod: -3.0; ARNT TACC3 PPI: 5.7; PglD inh: -7.9

How did C[C@H]1CN([C@@H](C)CO)C(=O)Cc2cc(NS(=O)(=O)c3cccs3)ccc2O[C@@H]1CN(C)S(=O)(=O)c1ccc(Cl)cc1 do in these assays?
ARNT TACC3 PPI: 2.9; PglD inh: 1.0; ERp5 block: -1.3

Results for Cc1cccc(N/N=C2/COC(C)(C)CC2=O)c1 ?
ALR inh: 92.9*; PDI inh: -0.4; CendR NRP1 mod: 0.3; ARNT TACC3 PPI: 2.3; PglD inh: -2.5; ERp5 block: -1.1

What do the screens show for `COc1ccc(-c2nc(CS(=O)CC(=O)NC3CCCCCC3)c(C)o2)cc1` (stereo unspecified)?
ALR inh: 98.2*; PDI inh: -1.2; CendR NRP1 mod: 2.6; ARNT TACC3 PPI: -5.2; ERp5 block: 1.6

Results for COc1cc(OC)c(OC)cc1/C=N/NC(=O)C[n+]1ccccc1 ?
ALR inh: -10.8; PDI inh: -0.6; CendR NRP1 mod: -8.7; ARNT TACC3 PPI: 0.5

What do the screens show for `CCOC(=O)Cc1csc(NC(=O)Nc2cccc(Cl)c2)n1`?
ALR inh: 1.1; PDI inh: 5.8; CendR NRP1 mod: 5.9; ARNT TACC3 PPI: -3.2; ERp5 block: 5.2

Results for CC(OC(=O)c1ccc(=O)n(Cc2ccccc2)n1)C(=O)Nc1cccc(Cl)c1 (stereo unspecified) ?
ALR inh: 0.3; PDI inh: 7.8; CendR NRP1 mod: 16.7*; ARNT TACC3 PPI: -1.7; PglD inh: 3.5; ERp5 block: 7.7

Results for CCc1ccc(C(=O)NNc2ccc(Cl)cc2)cc1 ?
ALR inh: -11.6; PDI inh: -0.3; CendR NRP1 mod: 4.9; ARNT TACC3 PPI: -6.9; ERp5 block: -0.9

What do the screens show for `CCOC(=O)CNc1c(-c2ccccc2)nc2ccc(Cl)cn12`?
ALR inh: 54.6; PDI inh: 4.6; CendR NRP1 mod: 3.2; ARNT TACC3 PPI: 13.6; PglD inh: -0.6

Results for O=C(N1CCCCC1)N1CCN(c2ccc(Cl)cc2)CC1 ?
ALR inh: 98.3*; PDI inh: -2.6; CendR NRP1 mod: 7.9; ARNT TACC3 PPI: 0.1; PglD inh: -3.1

How did O=C(O)/C=C/C(=O)Nc1ccc(O)cc1 do in these assays?
ALR inh: 98.1*; PDI inh: 3.7; CendR NRP1 mod: 4.1; ARNT TACC3 PPI: 54.2*; PglD inh: 6.3; ERp5 block: -2.5

What do the screens show for `Cc1oc(-c2ccccc2Cl)nc1CSCC(=O)N1CCCC1`?
ALR inh: 74.6; PDI inh: -7.0; CendR NRP1 mod: 1.4; ARNT TACC3 PPI: 0.1; PglD inh: -3.2

What do the screens show for `Cc1nnc(SCC(=O)Nc2ccccc2)c2ccccc12`?
ALR inh: 98.9*; PDI inh: -10.5; CendR NRP1 mod: -2.3; ARNT TACC3 PPI: -4.4; PglD inh: 0.2; ERp5 block: -1.8

What do the screens show for `O=C(Nc1ccccc1F)N1CC(=O)N2[C@H](CO)[C@H](c3ccc(-c4cccnc4)cc3)[C@@H]2C1`?
ERp5 block: -3.9

What do the screens show for `Cn1c(/C(C#N)=C/c2ccc(O)cc2)nc2ccccc21`?
ALR inh: 98.8*; PDI inh: 0.1; CendR NRP1 mod: -4.1; ARNT TACC3 PPI: 0.1; PglD inh: -1.7; ERp5 block: -6.7
